Compound activity as filed in PubChem.
D1 potentiator – Potentiators of Human D1 Dopamine Receptor: qHTS | actives 0.036% (n = 360,000) | HEK293 TREx D1 cells, calcium flux, dopamine EC20 potentiation | potentiation, % at 10 µM | D(1A) dopamine receptor (Homo sapiens), P21728; in the data active = potentiation above about 30%; also: 0% is about no effect
TRHR agonist – qHTS for Small Molecule Agonists and Allosteric Enhancers of Human TRH Receptor: Primary Screen for Agonists | actives 0.18% (n = 360,000) | AID 493084, 2011 | activation, % at 2 µM | TRHR cells, calcium flux fluo-8, FDSS agonist mode; also: 0% is about no effect
Target sequence (P34981 whole entry, looked up): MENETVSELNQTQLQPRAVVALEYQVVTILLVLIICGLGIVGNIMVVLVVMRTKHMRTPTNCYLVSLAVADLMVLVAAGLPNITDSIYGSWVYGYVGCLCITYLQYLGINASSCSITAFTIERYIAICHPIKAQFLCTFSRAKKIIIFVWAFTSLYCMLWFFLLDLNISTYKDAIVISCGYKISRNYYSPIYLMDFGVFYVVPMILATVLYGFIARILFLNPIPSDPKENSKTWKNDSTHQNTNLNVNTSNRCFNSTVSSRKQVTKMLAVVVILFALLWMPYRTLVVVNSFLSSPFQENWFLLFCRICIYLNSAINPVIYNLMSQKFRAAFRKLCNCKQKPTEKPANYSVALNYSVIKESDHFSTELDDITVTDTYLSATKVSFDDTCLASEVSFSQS
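Fluo-8-loaded TRHR cells; 10 s baseline, compound added, kinetic Ca2+ fluorescence read 1/s, agonist mode.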
TRHR PAM – qHTS for Small Molecule Agonists and Allosteric Enhancers of Human TRH Receptor: Primary Screen for Enhancers. enhancement, % at 2 µM. Thyrotropin-releasing hormone receptor (Homo sapiens), P34981. actives 0.66% (n = 360,000). TRHR cells, fluo-8 calcium fluorescence, EC20 TRH enhancement. AID 493056, 2011; in the data active = enhancement above about 30%; also: 0% is about no effect
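Enhancer read-out: after compound pinning and an initial kinetic agonist-mode read, an EC20 of TRH (10 nM final) was injected and fluo-8 calcium signal (Ex 480/Em 530) followed at 1 s/cycle for 100 cycles in TRHR-expressing cells.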
D1 ag – Allosteric Agonists of the Human D1 Dopamine Receptor: qHTS | D(1A) dopamine receptor (Homo sapiens), P21728 | HEK293 T-REx D1 cells, calcium flux, agonist mode | activation, % at 2 µM | actives 1% (n = 360,000); also: 0% is about no effect
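Agonism was scored from calcium flux recorded over 180 s (1 read/s) after pintool compound addition, following a 10-cycle baseline. Cells were inducible force-coupled HEK293 TREx D1, plated overnight at 30 C and loaded with no-wash calcium dye.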
D1 antagonist – Antagonist of Human D 1 Dopamine Receptor: qHTS. HEK293 TREx D1 cells, calcium flux, dopamine EC80; stronger effect = lower value. activity change, negative = inhibition, % at 10 µM. D(1A) dopamine receptor (Homo sapiens), P21728. actives 3.2% (n = 360,000); in the data active = activity change below about -30%; also: % is scaled to controls: 0 for no effect and ±100 for the full control effect
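Tetracycline-induced HEK293 T-REx cells with force-coupled D1 receptor were loaded with a no-wash calcium dye. Compound was added after a 10 s baseline and read kinetically for 180 s; EC80 dopamine was then added and calcium flux followed another 180 s.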
Starred values were filed as active, the others as inactive; . = not tested or not shown. Most compounds without a hit are left out; they make up all but 4.7% or so of the library. Rule as the data show it, unless noted: active = activation above about 30%; inactive = the rest.

SMILES	D1 potentiator	TRHR agonist	TRHR PAM	D1 ag	D1 antagonist
CCOC(=O)C1(N(CC)CC)Sc2cc(C)ccc2NC1=O (stereo not given)	-7.8	2.1	4.5	3.7	3.5
Cn1nnc2c(NCc3ccc(Cl)cc3)ncnc21	-0.1	0.0	-3.3	-0.8	.
CC(C)(Oc1ccc(-c2ccco2)cc1)C(=O)O	5.3	0.1	-3.5	4.1	-45.7*
CCN1C(=S)SC(=O)C1=C1C=C(C)N(CCOC)C(C)=C1	4.9	14.1	-4.4	45.0*	9.7
Cc1ccc(OCC(O)Cn2c(=N)n(Cc3ccccc3)c3ccccc32)cc1 (stereo not given)	-4.6	0.6	7.7	9.9	-5.3
CCOc1ccccc1NC(=O)N(C)CCc1c(C)nn(CC)c1C	0.7	-2.0	2.7	1.5	-6.6
CCOc1ccc(S(=O)(=O)Nc2ccc(C(=O)NCC3(N4CCCCC4)CCCCC3)cc2)cc1	2.0	-0.9	-1.2	54.1*	9.2
COc1cccc2c(C)cc3nnc(SCC(=O)Nc4ccc(C)cc4)n3c12	-1.2	-0.2	-0.9	2.0	-0.4
N#C/C(=C/c1ccc(O)cc1)c1nc(-c2ccc(-c3ccccc3)cc2)cs1	-1.1	1.7	43.3*	2.0	-12.0
Cc1cccc(N2CCN(S(=O)(=O)c3c(C)[nH]c(C)c3C(=O)N3CCCCC3)CC2)c1C	-10.7	1.0	30.3*	13.3	-16.3
O=C(COc1ncnc2ccccc12)Nc1ccc(Cl)c(S(=O)(=O)N2CCOCC2)c1	-1.2	-0.7	-1.7	4.1	-38.0*
CSc1ccc(CN(C)CC(=O)Nc2ccccc2Br)cc1	1.1	1.5	-1.3	2.8	-41.1*
Cc1ccc(C2C(C#N)=C(N)Oc3n[nH]c(C)c32)cc1 (stereo not given)	-7.7	-0.1	2.5	0.7	8.1
COc1ccc(Br)c2c1-c1nc(NC(=O)c3ccccc3SC)sc1C2	-8.2	-1.0	-9.1	-1.5	-36.2*
Cc1ccc2c(=O)c(C(=O)c3ccccc3)cn(CC(=O)NCc3ccccc3)c2n1	-5.8	0.7	-7.2	0.8	-17.5
Cc1c2cnn(CC(=O)NCC(C)c3ccccc3)c(=O)c2c(C)n1Cc1cccc(Cl)c1 (stereo not given)	-2.0	-1.0	-2.9	3.3	-9.9
CCc1ccc(NC(=O)c2sc(-n3nc(C)c(Cc4ccc(OC)cc4)c3C)nc2C)cc1	0.9	-1.0	1.4	-0.3	-2.7
COc1cc(OC)c(N(C)C(=O)C2CCCN(c3ncnc4c3nc3n4CCCCC3)C2)cc1Cl (stereo not given)	1.9	-0.2	-13.6	-1.9	4.4
Cn1nc(C(=O)NCc2cccs2)c2ccccc2c1=O	-5.0	0.8	-1.7	2.3	-41.1*
CCN(CC)c1ccc(NC(=O)Cn2cc3c(n2)CCCC3)c(C)c1	-1.1	-0.8	0.6	2.0	10.9
Cc1c(C(=O)NCc2cccc(Cl)c2)sc2ncnc(N(C)C3CCCCC3)c12	-1.1	0.1	-4.4	2.6	-6.9
COc1ccc(C2=NN(CC(=O)NCCCN(C)c3ccccc3)C(=O)CC2)cc1	-3.6	0.0	0.9	-0.8	11.3
Cc1ccc(S(=O)(=O)c2nc(-c3cccs3)oc2SCC(=O)Nc2cc(C)cc(C)c2)cc1	1.0	1.0	2.1	10.7	-4.9
COc1cccc(NC(=O)c2oc3ccccc3c2NC(=O)c2ccc3c(c2)OCO3)c1	-4.5	1.9	3.3	5.6	-0.2
COc1ccc(CNC(=O)c2ccc(S(=O)(=O)N3CCOCC3)cc2)cc1	4.4	-0.4	10.2	3.1	-18.1
SMILES	D1 potentiator	TRHR agonist	TRHR PAM	D1 ag	D1 antagonist
Cc1ccc(C2C(C(=O)c3cccs3)=C(O)C(=O)N2c2nnc(C)s2)cc1 (stereo not given)	-2.5	55.6*	0.5	140.8*	-21.4
CNc1nc(N)nc(-c2cc(Cl)ccc2OC)n1	0.2	0.3	0.3	-1.2	-30.1*
Cc1cc(=O)n2ccccc2c1C#N	0.7	0.8	-5.4	0.6	-0.6
Cc1cc(C)c(NC(=O)CCCn2c(C)c3cnn(-c4ccccc4)c(=O)c3c2C)c(C)c1	-2.5	-0.6	5.2	13.3	-9.9
N#Cc1ccccc1S(=O)(=O)N1CCN(C(=O)[C@H](Cc2ccccc2)NC(=O)c2ccco2)CC1	-9.7	0.5	1.6	-0.3	-33.7*
CCc1c(C)sc(NC(=O)c2cc(C(C)C)on2)c1C#N	2.5	0.1	-7.1	9.5	-32.5*
Cc1ccc(-c2nc3ccsc3c(=O)o2)cc1	-0.3	0.3	12.7	-0.8	-87.1*
COc1ccc(-c2nc(SCC(=O)Nc3cccc(C(C)=O)c3)n[nH]2)cc1	-4.8	-0.8	-2.1	-0.7	5.7
COc1ccc(Cc2nnc(NC(=O)CSc3ccc(C)cc3)s2)cc1OC	6.4	0.1	9.4	224.0*	-1.2
COc1ccc(N(C)S(=O)(=O)c2cccc(C(=O)Nc3cccc(C(=O)NC4CC4)c3)c2)cc1	-13.7	0.4	0.0	5.7	-52.5*
O=C(OC1CCCCC1=O)c1ccc(S(=O)(=O)Nc2ccccc2)cc1 (stereo not given)	1.6	1.3	12.6	35.3*	-9.8
Nc1nn(-c2ccccc2)c(N)c1N=Nc1ccc2c(c1)OCO2	-7.0	-0.6	0.8	-0.3	-44.6*
COc1cc(Cl)c(C)cc1NC(=O)c1cc(CN2CCOCC2)on1	-2.9	-0.1	8.1	0.1	-7.4
CCOc1ccc(-n2c(C)c(C(=O)OC)c3cc(O)ccc32)cc1	3.7	-0.3	-1.1	1.5	6.9
CC1(C)N([O-])C(c2ccccc2)=C[N+](=O)C1(C)C	-8.0	-0.2	-2.8	1.9	-1.4
CN(C)/C=C1\SC(=S)N(c2ccc(Br)cc2)C1=O	-2.1	18.7	3.2	41.1*	-15.2
Cc1c(-c2cccc(NC(=O)Nc3ccccc3)c2)nc2ncccn12	0.9	0.0	-4.5	0.8	-56.4*
Cc1ccc(-n2c(=O)[nH]c3cc(C(=O)NCc4ccccc4)ccc3c2=O)cc1	-1.1	1.0	3.6	8.1	-76.9*
Cc1cccc(C(=O)NNc2ncnc3c2cnn3-c2ccc(C)c(Cl)c2)c1	0.3	-0.2	-0.1	-3.0	-1.1
CCN1CCN(C(c2ccc(OC)cc2)c2c(O)cc(C)n(Cc3ccco3)c2=O)CC1 (stereo not given)	0.0	0.3	-0.5	1.7	5.0
O=C(COC(=O)CCOc1ccccc1)Nc1ncc(Cl)cc1Cl	2.6	-0.1	0.7	0.3	-60.0*
Cc1cc(C)c(S(=O)(=O)Nc2cccc(-c3cn4ccccc4n3)c2)c(C)c1	-2.4	0.3	11.5	7.9	-1.6
Nc1ccc(-c2c3ccc(=O)cc-3oc3cc(O)ccc23)cc1C(=O)O	1.1	151.7*	22.3	245.4*	-1.1
Cc1cccc(NC(=O)C2CCCN(c3nnc(-n4c(C)ccc4C)s3)C2)c1C (stereo not given)	-3.0	-2.2	10.4	2.0	-9.0
